# Measured values reported in ChEMBL document CHEMBL2218924, “A broad activity screen in support of a chemogenomic map for kinase signalling research and drug discovery” (Biochem J, 2013).
# Columns and labels:
# [1] = target: T1, Ephrin type-A receptor 3 (Homo sapiens) (UniProt P29320); settings: at 10 µM
# T1 sequence (whole entry): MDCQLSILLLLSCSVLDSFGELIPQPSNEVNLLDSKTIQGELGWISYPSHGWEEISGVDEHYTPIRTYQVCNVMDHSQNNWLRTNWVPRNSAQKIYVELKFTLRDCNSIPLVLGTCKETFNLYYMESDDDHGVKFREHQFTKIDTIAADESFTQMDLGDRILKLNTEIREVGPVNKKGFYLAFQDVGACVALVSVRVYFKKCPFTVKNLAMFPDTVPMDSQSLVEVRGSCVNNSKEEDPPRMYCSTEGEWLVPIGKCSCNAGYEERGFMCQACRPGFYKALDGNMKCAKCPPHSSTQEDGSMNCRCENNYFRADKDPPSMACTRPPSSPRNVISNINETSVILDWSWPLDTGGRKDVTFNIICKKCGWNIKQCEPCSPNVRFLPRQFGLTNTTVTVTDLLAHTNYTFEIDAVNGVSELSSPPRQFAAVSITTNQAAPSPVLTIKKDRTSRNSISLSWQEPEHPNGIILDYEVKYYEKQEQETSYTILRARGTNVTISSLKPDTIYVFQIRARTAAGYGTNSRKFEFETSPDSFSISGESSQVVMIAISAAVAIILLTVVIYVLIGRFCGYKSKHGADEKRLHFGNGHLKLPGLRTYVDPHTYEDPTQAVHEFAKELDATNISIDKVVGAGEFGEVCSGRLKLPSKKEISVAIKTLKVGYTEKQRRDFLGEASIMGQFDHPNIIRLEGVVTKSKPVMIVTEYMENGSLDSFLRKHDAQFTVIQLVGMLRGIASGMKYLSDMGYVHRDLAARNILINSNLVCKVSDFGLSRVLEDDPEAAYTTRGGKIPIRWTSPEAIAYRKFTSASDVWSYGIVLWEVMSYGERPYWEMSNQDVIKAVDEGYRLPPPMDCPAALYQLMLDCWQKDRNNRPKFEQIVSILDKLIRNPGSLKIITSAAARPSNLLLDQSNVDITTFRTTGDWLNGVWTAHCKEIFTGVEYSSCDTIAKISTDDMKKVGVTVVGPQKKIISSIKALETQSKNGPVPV
# [2] = target: Ephrin type-A receptor 4 (Homo sapiens) (UniProt P54764); settings: at 1 µM
# [3] = target: Ephrin type-A receptor 4 (Homo sapiens) (UniProt P54764); settings: at 10 µM
# [4] = target: Ephrin type-A receptor 5 (Homo sapiens) (UniProt P54756); settings: at 1 µM
# [5] = target: Ephrin type-A receptor 5 (Homo sapiens) (UniProt P54756); settings: at 10 µM
# [6] = target: Ephrin type-A receptor 7 (Homo sapiens) (UniProt Q15375); settings: at 1 µM
# [7] = target: Ephrin type-A receptor 7 (Homo sapiens) (UniProt Q15375); settings: at 10 µM
# [8] = target: T2, Ephrin type-A receptor 8 (Homo sapiens) (UniProt P29322); settings: at 1 µM
# T2 sequence (whole entry): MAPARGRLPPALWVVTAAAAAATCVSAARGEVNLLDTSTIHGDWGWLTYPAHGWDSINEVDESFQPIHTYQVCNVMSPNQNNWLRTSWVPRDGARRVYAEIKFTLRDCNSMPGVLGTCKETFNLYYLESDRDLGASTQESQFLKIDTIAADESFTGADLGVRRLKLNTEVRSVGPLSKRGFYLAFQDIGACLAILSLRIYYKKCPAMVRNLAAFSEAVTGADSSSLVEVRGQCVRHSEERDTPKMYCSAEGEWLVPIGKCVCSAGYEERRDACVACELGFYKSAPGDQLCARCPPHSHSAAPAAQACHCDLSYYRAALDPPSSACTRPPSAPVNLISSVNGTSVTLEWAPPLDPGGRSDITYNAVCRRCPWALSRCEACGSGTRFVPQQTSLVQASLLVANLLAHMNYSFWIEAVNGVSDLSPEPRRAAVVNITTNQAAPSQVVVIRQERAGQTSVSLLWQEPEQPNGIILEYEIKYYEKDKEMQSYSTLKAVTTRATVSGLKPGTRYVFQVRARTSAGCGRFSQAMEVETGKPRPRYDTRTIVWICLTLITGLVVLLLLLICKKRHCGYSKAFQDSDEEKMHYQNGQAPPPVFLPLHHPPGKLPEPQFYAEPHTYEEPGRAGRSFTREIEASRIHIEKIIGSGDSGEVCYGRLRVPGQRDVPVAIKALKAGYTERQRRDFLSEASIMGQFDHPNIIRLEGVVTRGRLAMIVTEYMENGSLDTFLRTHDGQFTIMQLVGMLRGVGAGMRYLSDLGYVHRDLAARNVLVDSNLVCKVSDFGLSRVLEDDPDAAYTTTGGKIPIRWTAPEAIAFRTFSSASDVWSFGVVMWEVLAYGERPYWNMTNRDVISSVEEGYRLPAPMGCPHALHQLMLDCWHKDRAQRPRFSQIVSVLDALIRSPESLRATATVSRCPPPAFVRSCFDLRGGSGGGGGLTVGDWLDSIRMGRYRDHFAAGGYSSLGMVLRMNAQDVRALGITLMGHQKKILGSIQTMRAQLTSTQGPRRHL
# [9] = target: T2, Ephrin type-A receptor 8 (Homo sapiens); settings: at 10 µM
# [10] = target: T3, Ephrin type-B receptor 1 (Homo sapiens) (UniProt P54762); settings: at 1 µM
# T3 sequence (whole entry): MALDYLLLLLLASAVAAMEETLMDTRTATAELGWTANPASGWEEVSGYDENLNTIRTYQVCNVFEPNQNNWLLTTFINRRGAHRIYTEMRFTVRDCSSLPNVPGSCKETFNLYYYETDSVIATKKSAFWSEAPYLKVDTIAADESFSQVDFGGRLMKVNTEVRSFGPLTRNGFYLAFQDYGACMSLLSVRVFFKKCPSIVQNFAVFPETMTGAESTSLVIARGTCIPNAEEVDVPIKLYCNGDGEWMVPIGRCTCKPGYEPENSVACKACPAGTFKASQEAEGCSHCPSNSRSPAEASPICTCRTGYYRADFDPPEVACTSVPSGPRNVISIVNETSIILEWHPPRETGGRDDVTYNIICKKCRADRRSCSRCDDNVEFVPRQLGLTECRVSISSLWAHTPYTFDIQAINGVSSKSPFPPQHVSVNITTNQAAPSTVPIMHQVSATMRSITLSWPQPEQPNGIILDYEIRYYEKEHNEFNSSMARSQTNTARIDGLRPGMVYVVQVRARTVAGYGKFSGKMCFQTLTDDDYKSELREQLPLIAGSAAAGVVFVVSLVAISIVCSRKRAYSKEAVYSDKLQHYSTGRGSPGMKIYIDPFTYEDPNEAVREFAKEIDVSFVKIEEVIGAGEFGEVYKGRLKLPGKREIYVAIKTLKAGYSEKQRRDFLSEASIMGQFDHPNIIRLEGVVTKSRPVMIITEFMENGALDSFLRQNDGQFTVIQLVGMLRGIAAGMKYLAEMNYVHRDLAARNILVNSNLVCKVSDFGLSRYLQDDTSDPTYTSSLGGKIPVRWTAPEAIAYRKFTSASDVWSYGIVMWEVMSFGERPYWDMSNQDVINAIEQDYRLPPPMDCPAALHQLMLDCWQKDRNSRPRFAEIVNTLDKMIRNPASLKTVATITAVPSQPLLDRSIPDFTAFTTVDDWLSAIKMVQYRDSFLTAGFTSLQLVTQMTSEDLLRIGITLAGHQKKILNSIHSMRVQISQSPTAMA
# Sequence of Ephrin type-A receptor 4 (Homo sapiens) (P54764 whole entry): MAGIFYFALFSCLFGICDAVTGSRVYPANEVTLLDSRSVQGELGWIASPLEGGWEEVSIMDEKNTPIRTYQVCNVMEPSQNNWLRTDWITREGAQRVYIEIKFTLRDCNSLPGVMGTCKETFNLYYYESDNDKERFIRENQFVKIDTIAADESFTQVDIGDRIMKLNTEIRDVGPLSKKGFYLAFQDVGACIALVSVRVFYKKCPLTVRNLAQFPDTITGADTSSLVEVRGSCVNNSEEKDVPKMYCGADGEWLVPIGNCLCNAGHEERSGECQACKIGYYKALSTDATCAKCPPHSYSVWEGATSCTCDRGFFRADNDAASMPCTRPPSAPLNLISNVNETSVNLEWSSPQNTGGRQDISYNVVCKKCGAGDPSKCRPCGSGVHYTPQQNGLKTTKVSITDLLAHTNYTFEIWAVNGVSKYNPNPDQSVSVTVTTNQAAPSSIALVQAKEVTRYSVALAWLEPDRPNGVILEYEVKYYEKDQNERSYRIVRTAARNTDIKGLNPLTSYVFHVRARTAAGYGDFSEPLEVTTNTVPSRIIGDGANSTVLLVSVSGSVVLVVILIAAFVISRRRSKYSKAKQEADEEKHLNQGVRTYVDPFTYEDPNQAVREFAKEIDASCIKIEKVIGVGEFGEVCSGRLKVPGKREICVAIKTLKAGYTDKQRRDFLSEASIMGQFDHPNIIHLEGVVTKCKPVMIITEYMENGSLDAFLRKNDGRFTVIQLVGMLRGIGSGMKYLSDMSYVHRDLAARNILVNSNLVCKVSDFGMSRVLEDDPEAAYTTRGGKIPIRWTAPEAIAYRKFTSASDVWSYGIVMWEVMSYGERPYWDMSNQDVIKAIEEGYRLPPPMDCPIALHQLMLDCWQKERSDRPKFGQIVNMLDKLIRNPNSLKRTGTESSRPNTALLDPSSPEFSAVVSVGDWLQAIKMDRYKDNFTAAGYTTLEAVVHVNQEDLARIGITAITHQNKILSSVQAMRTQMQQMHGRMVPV
# Sequence of Ephrin type-A receptor 5 (Homo sapiens) (P54756 whole entry): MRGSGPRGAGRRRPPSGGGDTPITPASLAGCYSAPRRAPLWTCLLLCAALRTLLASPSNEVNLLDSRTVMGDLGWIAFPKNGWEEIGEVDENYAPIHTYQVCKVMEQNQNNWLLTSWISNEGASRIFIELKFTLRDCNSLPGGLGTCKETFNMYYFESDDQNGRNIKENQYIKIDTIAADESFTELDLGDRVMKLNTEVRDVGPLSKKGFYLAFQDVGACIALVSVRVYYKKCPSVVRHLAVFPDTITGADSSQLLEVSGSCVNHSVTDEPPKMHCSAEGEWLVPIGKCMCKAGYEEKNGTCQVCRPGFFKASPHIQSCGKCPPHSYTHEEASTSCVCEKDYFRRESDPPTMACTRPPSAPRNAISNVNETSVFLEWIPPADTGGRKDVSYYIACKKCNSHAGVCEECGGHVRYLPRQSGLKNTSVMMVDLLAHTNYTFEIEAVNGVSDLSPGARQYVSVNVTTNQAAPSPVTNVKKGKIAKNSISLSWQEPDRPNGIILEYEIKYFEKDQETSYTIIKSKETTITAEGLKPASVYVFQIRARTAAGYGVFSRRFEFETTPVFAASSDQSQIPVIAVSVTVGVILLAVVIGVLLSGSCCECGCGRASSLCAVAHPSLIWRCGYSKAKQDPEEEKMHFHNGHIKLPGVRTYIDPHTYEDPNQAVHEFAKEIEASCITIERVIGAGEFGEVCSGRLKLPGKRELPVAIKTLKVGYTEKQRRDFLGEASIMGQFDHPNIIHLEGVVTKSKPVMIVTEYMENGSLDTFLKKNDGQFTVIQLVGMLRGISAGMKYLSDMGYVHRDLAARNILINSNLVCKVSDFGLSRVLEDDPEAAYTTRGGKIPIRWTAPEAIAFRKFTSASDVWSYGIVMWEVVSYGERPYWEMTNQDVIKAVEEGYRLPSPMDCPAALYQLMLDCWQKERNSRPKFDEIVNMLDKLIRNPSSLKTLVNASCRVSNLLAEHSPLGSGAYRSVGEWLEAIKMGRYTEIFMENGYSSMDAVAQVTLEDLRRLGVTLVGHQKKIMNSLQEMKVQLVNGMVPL
# Sequence of Ephrin type-A receptor 7 (Homo sapiens) (Q15375 28-998 limits assumed): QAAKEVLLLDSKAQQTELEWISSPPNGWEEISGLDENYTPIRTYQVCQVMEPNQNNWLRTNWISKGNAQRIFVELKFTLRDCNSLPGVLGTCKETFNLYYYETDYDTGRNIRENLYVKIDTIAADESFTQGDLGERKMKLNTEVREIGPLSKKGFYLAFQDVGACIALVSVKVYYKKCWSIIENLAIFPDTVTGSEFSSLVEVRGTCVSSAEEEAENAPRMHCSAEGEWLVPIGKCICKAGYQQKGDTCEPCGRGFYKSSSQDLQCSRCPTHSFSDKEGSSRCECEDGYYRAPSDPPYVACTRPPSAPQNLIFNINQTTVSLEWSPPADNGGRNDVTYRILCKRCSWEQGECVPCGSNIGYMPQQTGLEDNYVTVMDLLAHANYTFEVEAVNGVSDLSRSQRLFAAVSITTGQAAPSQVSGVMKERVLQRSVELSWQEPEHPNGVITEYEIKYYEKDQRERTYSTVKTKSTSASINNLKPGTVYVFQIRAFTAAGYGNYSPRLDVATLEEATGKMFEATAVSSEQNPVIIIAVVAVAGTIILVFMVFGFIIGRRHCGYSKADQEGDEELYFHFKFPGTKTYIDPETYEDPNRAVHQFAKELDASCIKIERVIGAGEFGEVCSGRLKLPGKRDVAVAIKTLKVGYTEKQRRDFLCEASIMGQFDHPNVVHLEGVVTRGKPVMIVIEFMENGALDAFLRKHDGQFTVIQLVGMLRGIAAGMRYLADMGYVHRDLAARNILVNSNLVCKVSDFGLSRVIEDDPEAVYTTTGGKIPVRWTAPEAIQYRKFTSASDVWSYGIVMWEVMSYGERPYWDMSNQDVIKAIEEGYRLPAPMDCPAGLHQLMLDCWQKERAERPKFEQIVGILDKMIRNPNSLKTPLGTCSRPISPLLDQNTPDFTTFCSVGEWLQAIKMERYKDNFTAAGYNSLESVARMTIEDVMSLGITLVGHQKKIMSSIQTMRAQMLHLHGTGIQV
compound,measurement,setting,value
O=c1cc(-c2cccc3c2Sc2ccccc2S3)oc(N2CCOCC2)c1,residual activity,[1],94%
same,residual activity,[2],106%
same,residual activity,[3],104%
same,residual activity,[4],113%
same,residual activity,[5],88%
same,residual activity,[6],97%
same,residual activity,[7],98%
same,residual activity,[8],108%
same,residual activity,[9],111%
same,residual activity,[10],97%
